Source: the supplement of paper PMC10849652
About 7,900 targets were measured; listed, in parts, are those with a hit and a random draw of the rest. About 0.6% of all pairs of compound and target were hits. A number with no mark means an inactive call.

Key:
Test in all cases: log2 fold change, soluble protein after heating vs DMSO (PISA); higher = thermal stabilisation; K562 cells, 10 uM, 30 min; active = over 0.2 and 3.5 SD of the protein, either way, in both replicates (recomputed)
[1] = compound: CC1=C(C=C(C=C1)NC(=O)C2=CC(=CC=C2)C(C)(C)C#N)NC3=CC4=C(C=C3)N=CN(C4=O)C
Outline: (§1)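 K562 cells (2×10^6 cells/mL) were treated with 10 μM compound for 30 min, and aliquots were heated for 3 min over 48°C-58°C. Pooled aliquots were extracted in PBS with 0.5% NP-40 at 4°C, and the supernatant after 21,000xg for 90 min was measured by TMTpro 16plex LC-MS/MS with channel sums equalised. Reported thermal stability, relative to control samples and from duplicates, is a log2 fold change.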

[2] = compound: CC1=C(C=C(C=C1)NC(=O)C2=CC(=CC=C2)N(C)C)NC(=O)C3=CC=C(C=C3)O
Outline: as §1

[3] = compound: CC1=CC=C(C=C1)SC2=C3C=C(SC3=CN=C2)C(=O)N
Outline: as §1

[4] = compound: CC1=NC(=CC=C1)C2=C(N=C(N2)C(C)(C)C)C3=CC4=NC=CN=C4C=C3
Outline: as §1

Nexturastat A = compound: CCCCN(Cc1ccc(C(=O)NO)cc1)C(=O)Nc1ccccc1 [Nexturastat A]
Outline: as §1

vemurafenib = compound: CCCS(=O)(=O)Nc1ccc(F)c(C(=O)c2c[nH]c3ncc(-c4ccc(Cl)cc4)cc23)c1F [vemurafenib]
Outline: as §1

[5] = compound: CCCS(=O)(=O)Nc1ccc(F)c(C(=O)c2c[nH]c3ncc(Cl)cc23)c1F
Outline: as §1

[6] = compound: CCCc1cc(C)[nH]c(=O)c1CNC(=O)c1cc(-c2ccnc(N3CCN(C)CC3)c2)cc2c1cnn2C(C)C
Outline: as §1

givinostat = compound: CCN(CC)Cc1ccc2cc(COC(=O)Nc3ccc(C(=O)NO)cc3)ccc2c1 [givinostat]
Outline: as §1

barasertib = compound: CCN(CCCOc1ccc2c(Nc3cc(CC(=O)Nc4cccc(F)c4)[nH]n3)ncnc2c1)CCOP(=O)(O)O [barasertib]
Outline: as §1

Chain of UniProt Q6UUV9 (Q6UUV9 whole entry, looked up): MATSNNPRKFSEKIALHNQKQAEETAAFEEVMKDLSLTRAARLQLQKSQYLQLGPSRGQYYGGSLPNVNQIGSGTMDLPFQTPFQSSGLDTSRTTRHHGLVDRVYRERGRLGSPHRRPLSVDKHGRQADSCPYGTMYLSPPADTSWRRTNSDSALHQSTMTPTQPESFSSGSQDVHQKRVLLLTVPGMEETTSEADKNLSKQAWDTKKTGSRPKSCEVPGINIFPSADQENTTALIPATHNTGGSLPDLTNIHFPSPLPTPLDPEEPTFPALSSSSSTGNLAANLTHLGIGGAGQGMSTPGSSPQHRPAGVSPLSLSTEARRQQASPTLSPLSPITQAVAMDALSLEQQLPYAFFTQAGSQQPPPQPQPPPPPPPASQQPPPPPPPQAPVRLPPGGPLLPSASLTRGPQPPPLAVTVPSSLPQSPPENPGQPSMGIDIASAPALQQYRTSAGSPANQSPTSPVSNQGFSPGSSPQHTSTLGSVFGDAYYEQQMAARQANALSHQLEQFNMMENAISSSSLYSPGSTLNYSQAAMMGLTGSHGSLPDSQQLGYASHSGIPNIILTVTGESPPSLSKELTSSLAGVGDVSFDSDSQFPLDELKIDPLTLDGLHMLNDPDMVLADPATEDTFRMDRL
Chain of UniProt O75208 (O75208 whole entry, looked up): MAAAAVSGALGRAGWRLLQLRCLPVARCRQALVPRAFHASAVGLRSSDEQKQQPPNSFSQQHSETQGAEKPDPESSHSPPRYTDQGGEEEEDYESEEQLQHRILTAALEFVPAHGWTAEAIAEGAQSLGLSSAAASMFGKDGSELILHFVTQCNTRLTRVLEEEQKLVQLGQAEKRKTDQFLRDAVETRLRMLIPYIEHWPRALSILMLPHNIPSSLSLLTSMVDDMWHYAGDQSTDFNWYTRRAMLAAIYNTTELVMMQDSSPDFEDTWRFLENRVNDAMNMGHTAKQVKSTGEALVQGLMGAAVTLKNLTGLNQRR
Chain of UniProt Q13111 (Q13111 whole entry, looked up): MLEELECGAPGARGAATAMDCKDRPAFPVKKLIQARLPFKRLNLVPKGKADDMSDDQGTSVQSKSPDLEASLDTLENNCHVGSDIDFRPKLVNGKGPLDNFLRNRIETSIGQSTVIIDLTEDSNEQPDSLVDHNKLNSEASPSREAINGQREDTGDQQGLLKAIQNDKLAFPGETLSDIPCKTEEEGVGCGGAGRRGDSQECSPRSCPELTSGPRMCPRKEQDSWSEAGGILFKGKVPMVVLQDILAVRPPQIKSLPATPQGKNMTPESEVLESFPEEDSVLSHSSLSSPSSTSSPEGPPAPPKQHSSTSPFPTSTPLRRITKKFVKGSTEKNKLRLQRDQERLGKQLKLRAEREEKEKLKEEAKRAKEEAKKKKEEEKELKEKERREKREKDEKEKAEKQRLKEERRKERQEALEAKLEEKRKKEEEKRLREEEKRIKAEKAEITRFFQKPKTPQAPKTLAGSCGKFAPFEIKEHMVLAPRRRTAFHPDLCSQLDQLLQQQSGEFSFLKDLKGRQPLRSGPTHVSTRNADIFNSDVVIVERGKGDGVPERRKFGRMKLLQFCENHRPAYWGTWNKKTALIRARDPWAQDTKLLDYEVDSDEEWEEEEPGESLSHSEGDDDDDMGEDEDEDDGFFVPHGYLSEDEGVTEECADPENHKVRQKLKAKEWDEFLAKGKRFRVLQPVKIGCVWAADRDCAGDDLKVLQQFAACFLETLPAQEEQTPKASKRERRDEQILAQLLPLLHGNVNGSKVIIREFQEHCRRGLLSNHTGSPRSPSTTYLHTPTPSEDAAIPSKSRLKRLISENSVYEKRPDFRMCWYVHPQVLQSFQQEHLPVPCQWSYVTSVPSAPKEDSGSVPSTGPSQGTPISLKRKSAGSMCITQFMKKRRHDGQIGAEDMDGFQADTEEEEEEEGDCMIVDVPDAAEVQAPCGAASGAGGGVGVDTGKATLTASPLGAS
Chain of UniProt A6NHX0 (A6NHX0 whole entry, looked up): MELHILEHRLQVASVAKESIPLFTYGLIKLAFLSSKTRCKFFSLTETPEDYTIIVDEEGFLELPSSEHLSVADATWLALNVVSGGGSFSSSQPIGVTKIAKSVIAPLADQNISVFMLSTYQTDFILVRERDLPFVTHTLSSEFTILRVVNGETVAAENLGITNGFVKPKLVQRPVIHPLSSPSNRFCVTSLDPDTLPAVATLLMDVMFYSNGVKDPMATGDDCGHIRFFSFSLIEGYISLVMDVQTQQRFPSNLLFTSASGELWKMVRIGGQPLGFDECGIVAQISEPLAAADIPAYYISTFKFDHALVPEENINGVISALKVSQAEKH
Chain of UniProt P24863 (P24863 whole entry, looked up): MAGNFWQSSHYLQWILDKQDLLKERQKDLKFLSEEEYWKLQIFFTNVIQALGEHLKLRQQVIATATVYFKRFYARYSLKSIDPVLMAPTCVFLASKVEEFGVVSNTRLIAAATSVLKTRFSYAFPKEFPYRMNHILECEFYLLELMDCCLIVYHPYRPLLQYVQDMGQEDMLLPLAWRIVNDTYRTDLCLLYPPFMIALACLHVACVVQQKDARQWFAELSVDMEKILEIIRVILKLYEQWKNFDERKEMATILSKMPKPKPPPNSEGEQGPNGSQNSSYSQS
Chain of UniProt P21964 (P21964 whole entry, looked up): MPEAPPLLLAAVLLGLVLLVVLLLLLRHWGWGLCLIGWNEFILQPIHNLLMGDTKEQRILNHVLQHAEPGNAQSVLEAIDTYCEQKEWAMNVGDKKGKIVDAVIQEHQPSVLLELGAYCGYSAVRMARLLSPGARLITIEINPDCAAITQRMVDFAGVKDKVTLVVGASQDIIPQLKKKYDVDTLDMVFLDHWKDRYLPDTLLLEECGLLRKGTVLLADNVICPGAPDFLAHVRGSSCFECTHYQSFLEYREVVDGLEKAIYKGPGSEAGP
Chain of UniProt O15234 (O15234 whole entry, looked up): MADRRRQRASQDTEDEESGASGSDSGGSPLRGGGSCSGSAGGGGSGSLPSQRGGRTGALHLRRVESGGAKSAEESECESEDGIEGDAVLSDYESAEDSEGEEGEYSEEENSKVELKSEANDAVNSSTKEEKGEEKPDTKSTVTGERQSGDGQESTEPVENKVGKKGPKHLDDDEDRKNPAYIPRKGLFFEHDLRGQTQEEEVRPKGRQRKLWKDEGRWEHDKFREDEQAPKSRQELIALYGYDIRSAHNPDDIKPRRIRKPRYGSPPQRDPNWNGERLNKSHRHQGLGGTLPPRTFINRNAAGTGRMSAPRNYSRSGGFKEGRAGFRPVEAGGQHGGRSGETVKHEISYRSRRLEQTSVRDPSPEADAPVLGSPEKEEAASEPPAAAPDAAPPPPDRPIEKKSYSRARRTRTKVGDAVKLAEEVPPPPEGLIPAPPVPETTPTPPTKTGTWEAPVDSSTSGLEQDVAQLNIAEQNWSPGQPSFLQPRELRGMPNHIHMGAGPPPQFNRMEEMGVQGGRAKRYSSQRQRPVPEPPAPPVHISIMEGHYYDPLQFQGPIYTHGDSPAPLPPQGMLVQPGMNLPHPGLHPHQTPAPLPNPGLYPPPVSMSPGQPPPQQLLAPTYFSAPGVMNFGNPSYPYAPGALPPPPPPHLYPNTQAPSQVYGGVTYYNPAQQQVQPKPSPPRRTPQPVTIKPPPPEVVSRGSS
Chain of UniProt Q8WUD6 (Q8WUD6 whole entry, looked up): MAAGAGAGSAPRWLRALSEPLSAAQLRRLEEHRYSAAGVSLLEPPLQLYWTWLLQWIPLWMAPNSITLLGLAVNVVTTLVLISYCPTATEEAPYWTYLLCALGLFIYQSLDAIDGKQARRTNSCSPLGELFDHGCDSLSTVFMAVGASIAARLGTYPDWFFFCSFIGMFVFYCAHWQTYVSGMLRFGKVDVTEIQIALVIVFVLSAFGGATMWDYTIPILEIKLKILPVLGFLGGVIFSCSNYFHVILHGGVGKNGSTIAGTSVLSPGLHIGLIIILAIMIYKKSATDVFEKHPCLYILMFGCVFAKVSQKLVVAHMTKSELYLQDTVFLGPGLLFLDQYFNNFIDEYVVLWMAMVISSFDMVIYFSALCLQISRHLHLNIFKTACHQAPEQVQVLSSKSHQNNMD
Chain of UniProt P51790 (P51790 whole entry, looked up): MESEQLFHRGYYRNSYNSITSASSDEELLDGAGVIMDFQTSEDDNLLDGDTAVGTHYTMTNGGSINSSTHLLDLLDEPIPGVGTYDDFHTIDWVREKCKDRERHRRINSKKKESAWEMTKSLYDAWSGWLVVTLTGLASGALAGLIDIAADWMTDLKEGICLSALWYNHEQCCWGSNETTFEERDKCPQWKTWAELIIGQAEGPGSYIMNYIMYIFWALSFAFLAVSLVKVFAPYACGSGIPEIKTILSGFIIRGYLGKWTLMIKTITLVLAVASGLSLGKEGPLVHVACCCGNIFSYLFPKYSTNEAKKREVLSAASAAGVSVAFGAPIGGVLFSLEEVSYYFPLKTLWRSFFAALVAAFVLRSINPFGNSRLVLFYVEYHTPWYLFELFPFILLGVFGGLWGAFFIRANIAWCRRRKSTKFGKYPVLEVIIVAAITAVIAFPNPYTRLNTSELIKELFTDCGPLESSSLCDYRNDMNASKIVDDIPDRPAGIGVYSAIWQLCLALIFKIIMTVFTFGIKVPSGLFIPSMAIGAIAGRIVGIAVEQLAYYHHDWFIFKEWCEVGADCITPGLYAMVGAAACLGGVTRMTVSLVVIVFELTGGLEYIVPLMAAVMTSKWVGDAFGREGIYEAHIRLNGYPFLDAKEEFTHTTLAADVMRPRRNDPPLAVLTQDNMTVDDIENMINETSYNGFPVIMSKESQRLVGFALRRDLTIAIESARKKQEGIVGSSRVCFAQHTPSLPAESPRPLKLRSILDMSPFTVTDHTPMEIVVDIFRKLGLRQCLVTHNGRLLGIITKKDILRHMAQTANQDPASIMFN
Chain of UniProt P83916 (P83916 whole entry, looked up): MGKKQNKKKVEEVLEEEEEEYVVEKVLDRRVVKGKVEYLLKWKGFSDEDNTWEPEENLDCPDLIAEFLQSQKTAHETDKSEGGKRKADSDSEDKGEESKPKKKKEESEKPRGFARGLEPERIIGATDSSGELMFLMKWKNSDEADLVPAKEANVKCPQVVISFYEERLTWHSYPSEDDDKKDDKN

Row | Target | log2 fold change [1] | log2 fold change [2] | log2 fold change [3] | log2 fold change [4] | log2 fold change (Nexturastat A) | log2 fold change (vemurafenib) | log2 fold change [5] | log2 fold change [6] | log2 fold change (givinostat) | log2 fold change (barasertib)
1 | CASC3 (UniProt O15234) | 0.043 | -0.003 | 0.009 | -0.027 | -0.004 | -0.156 | -0.061 | -0.065 | -0.045 | 0.043
2 | CBX1 (UniProt P83916) | 0.049 | -0.005 | 0.04 | 0.318 (active) | -0.026 | 0.07 | 0.057 | -0.011 | -0.042 | -0.009
3 | COMT (UniProt P21964) | 0.14 | 0.009 | -0.012 | 0.019 | 0.036 | 0.011 | 0.002 | 0.005 | 0.144 | -0.006
4 | CBR1 (UniProt P16152) | 0.006 | -0.023 | 0.005 | 0.038 | -0.032 | -0.001 | 0.074 | 0.051 | 0.005 | 0.025
5 | CLCN3 (UniProt P51790) | -0.03 | 0.046 | 0.015 | 0.034 | -0.313 (active) | 0.014 | 0.009 | -0.107 | 0.02 | 0.053
6 | COQ9 (UniProt O75208) | 0.016 | 0.045 | 0.054 | 0.064 | -0.266 (active) | 0.041 | -0.004 | -0.006 | -0.006 | 0.046
7 | CRKL (UniProt P46109) | -1.25 (active) | -0.029 | 0.014 | 0.019 | -0.003 | -0.018 | -0.009 | -0.024 | 0.009 | 0.01
8 | COCH (UniProt O43405) | 0.072 | 0.053 | 0.059 | 0.005 | 0.046 | -0.067 | -0.05 | 0.076 | -0.049 | 0
9 | CASTOR2 (UniProt A6NHX0) | -0.015 | -0.01 | 0.037 | 0.033 | -0.085 | 0.046 | -0.465 (active) | -0.021 | 0.041 | 0.01
10 | CIR1 (UniProt Q86X95) | -0.04 | -0.38 | 0.047 | -0.018 | 0.199 | -0.156 | -0.129 | 0.047 | -0.015 | -0.105
11 | CD63 (UniProt P08962) | -0.007 | 0.056 | 0.004 | 0.009 | -0.072 | 0.064 | -0.007 | -0.125 | 0.096 | -0.025
12 | CCNH (UniProt P51946) | -0.023 | 0.007 | -0.015 | -0.056 | -0.002 | 0.003 | 0.018 | -0.029 | -0.007 | 0.031
13 | CD151 (UniProt P48509) | -0.125 | -0.057 | -0.002 | 0.027 | -0.159 | -0.103 | 0 | -0.21 | 0.018 | -0.052
14 | CCDC167 (UniProt Q9P0B6) | 0.064 | -0.039 | -0.007 | -0.042 | 0.022 |  | -0.034 | 0.022 | 0.048 | -0.003
15 | CRTC1 isoform 2 (UniProt Q6UUV9) | -0.001 | 0.195 | -0.086 | 0.073 | 0.24 | -0.035 | 0.051 |  | 0.158 | 0.015
16 | CMTM3 (UniProt Q96MX0) | 0.052 |  | 0.117 | -0.027 | -0.119 | 0 | 0.001 | -0.024 | -0.016 | 0.098
17 | C15orf41 (UniProt Q9Y2V0) | 0.022 | -0.026 | -0.017 | -0.002 | -0.006 | 0.015 | 0.032 |  | -0.012 | 
18 | CAB39L (UniProt Q9H9S4) | -0.142 | -0.008 | 0.004 | -0.043 | 0.003 | -0.013 | -0.001 |  | -0.025 | 0.043
19 | CCNC (UniProt P24863) | 0.207 | -0.072 |  | 0.031 | 0.008 | 0.105 |  | -0.086 | 0.011 | -0.024
20 | CHPT1 (UniProt Q8WUD6) | 0.088 | 0.055 | 0.132 |  | 0.114 |  | 0.051 | 0.047 |  | 
21 | C6orf120 (UniProt Q7Z4R8) | -0.054 | 0.045 | 0.018 | -0.094 |  | -0.035 | 0.069 |  | -0.011 | 0.017
22 | CCNDBP1 (UniProt O95273) | -0.104 | 0.027 |  |  |  | -0.074 |  | -0.091 | -0.046 | 0.088
23 | CORO2A (UniProt Q92828) | 0.014 | 0.157 | 0.01 |  |  | 0.063 | 0.054 | 0.026 | 0.002 | 0.065
24 | CHMP4B (UniProt Q9H444) | 0.181 | 0.008 | -0.073 | 0.007 | -0.04 | -0.036 | -0.126 | -0.02 | -0.061 | 0.001
25 | CRTC3 (UniProt Q6UUV7) | -0.017 | 0.087 | 0.033 |  | -0.049 | -0.093 | 0.144 | -0.543 (active) |  | 0.035
26 | CHAF1A (UniProt Q13111) | 0.035 | -0.054 | 0.087 | -0.116 | 0.088 |  | 0.026 | -0.097 | 0.149 | 0.107
27 | CAMSAP1 isoform 3 (UniProt Q5T5Y3) | 0.03 | -0.009 | -0.02 | -0.101 | 0.168 | -0.274 | 0.042 | -0.19 | 0.151 | 0.077
